In PubChem BioAssay (Tox21):
Where “and” joins values, the source holds several entries; their conditions need not be identical. Equal entries are not always repeated. Results filed as inconclusive are left out. Entries that show only a call come without a potency. Some structures have more than one record in an assay (separate samples or runs), and their calls can disagree. Calls of active or inactive are those of the source. Unless noted, the call rests on the fitted dose curve; in most records, active means well fitted curve in the direction sought with a large enough effect in the repeat runs; inconclusive means weak or mixed curves; inactive means no such curve, though single readings can be large; an effect the other way counts as inactive or inconclusive.

Key:
[1] = qHTS assay for small molecule agonists of the p53 signaling pathway (AID 651631; calls by dose curve; further: nearly all actives have a fitted effect of over 15% in size); conditions: HCT-116 p53RE-bla reporter, beta-lactamase FRET ratio, 16 h; series mostly up to 73.3 µM
Method in brief: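 Beta-lactamase reporter activity under p53 response elements was quantified in HCT-116 cells by FRET fluorescence, following 16 h incubation with test compounds at 37 °C and 2 h substrate development at room temperature.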

[2] = qHTS assay for small molecules that induce genotoxicity in human embryonic kidney cells expressing luciferase-tagged ATAD5 (AID 651632); conditions: HEK293T ATAD5-luciferase induction, 16 h; series mostly up to 83.3 µM; further: nearly all actives have a fitted effect of over 15% in size; further: potency means the concentration at half of the fitted maximal effect
Method in brief: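 HEK293T cells carrying luciferase-tagged ATAD5 were given compound or DMSO vehicle and incubated 16 hr at 37C, 5% CO2. Luciferase activity was read after 30 min at room temperature with Amplite; a rise signals genotoxic stress.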

[3] = qHTS assay for small molecules that induce genotoxicity in human embryonic kidney cells expressing luciferase-tagged ATAD5 - cell viability (AID 651634; calls by dose curve; further: nearly all actives have a fitted effect of over 25% in size); conditions: HEK293T ATAD5-luc cells viability, CellTiter-Fluor, 15.5 h; series mostly up to 83.3 µM
Method in brief: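 HEK293T cells carrying luciferase-tagged ATAD5, 2,000 cells/well, exposed to compound for 15.5 hr at 37C. Viability read as live-cell protease activity by CellTiter-Fluor fluorescence after 30 min at 37C.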

[4] = qHTS assay for small molecule disruptors of the mitochondrial membrane potential - cell viability (AID 720634; calls by dose curve; further: nearly all actives have a fitted effect of over 20% in size; further: potency means the concentration at half of the fitted maximal effect); conditions: HepG2 viability, ATP luminescence (CellTiter-Glo), 1 h; series mostly up to 83.2 µM
Method in brief: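 HepG2 cells, 2,000 per well, attached overnight, then treated 1 hr at 37 C, 5% CO2. Viability read as ATP by CellTiter-Glo luminescence after 30 min at room temperature. Read in the same wells as the m-MPI membrane-potential dye assay.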

[5] = qHTS assay for small molecule disruptors of the mitochondrial membrane potential (AID 720635); conditions: HepG2 mitochondrial membrane potential, Mito-MPS dye ratio; series mostly up to 83.2 µM; further: potency means the concentration at half of the fitted maximal effect
Method in brief: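 HepG2 cells exposed to compound 1 hr at 37C, then Mito-MPS dye 30 min. Ratio read of aggregate (540/590 nm) versus monomer (490/535 nm) fluorescence.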

[6] = qHTS assay to test for compound auto fluorescence at 590 nm (red) in HepG2 cells (AID 720674); conditions: HepG2 autofluorescence, red 540/590 nm, 1 h; series mostly up to 46 µM
Method in brief: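 Seeding: 2,000 HepG2 cells/well, MEM/10% FBS, overnight 37 C. Dosing: compound vs DMSO. Incubation: 1 hr, 37 C, 5% CO2. Read: fluorescence 540 ex/590 em, Rose Bengal sodium as red reference.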

[7] = qHTS assay to test for compound auto fluorescence at 535 nm (green) in HepG2 cells (AID 720675); conditions: green autofluorescence 485/535 nm, 1 h; series mostly up to 46 µM
[8] = qHTS assay to test for compound auto fluorescence at 460 nm (blue) in HEK293 cells (AID 720678); conditions: blue autofluorescence 405/460 nm; series mostly up to 46 µM
Method in brief: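 HEK293 cells (2,000 per well, medium with 10% dialyzed FBS) attached for 4-5 hr at 37C, then received compound and stood overnight at 37C, 5% CO2. Blue fluorescence was read at Ex/Em 405/460 nm and expressed relative to triamterene.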

[9] = qHTS assay to test for compound auto fluorescence at 590 nm (red) in HEK293 cells (AID 720679); conditions: red autofluorescence 540/590 nm; series mostly up to 46 µM
Method in brief: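 HEK293 cells (2,000/well, medium with 10% dialyzed FBS) attached for 4-5 hr at 37C, received 23 nL compound and were incubated overnight at 37C, 5% CO2. Red fluorescence was then read at 540/590nm Ex/Em, referenced to Rose Bengal sodium.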

[10] = qHTS assay for small molecule agonists of the p53 signaling pathway - cell viability (AID 651633; calls by dose curve; further: nearly all actives have a fitted effect of over 30% in size); conditions: p53RE-bla HCT-116 viability, ATP luminescence, 16 h; series mostly up to 83.3 µM
Method in brief: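 p53RE-bla cells were treated with compound for 16 hours at 37 C. Cytotoxicity was then measured as CellTiter-Glo luminescence after 30 min at room temperature.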

SMILES	outcome [1]	Potency [2]	Potency [3]	Potency [4]	Potency [5]	outcome [6]	outcome [7]	outcome [8]	outcome [9]	outcome [10]
C1OCOCO1	inactive	inactive	inactive	inactive	inactive	inactive	inactive	inactive	inactive	–
O=Cc1cccc([N+](=O)[O-])c1	–	inactive	inactive	inactive	–	inactive	inactive	inactive	inactive	inactive
CCC=O	–	inactive	inactive	inactive	–	inactive	inactive	inactive	inactive	inactive
COC(=O)CCSCCC(=O)OC	–	inactive	inactive	inactive	inactive	inactive	inactive	inactive	inactive	–
CC(C)(O)C(=O)c1ccccc1	–	inactive	inactive	inactive	inactive	inactive	inactive	inactive	inactive	–
O=C1CCCN1C1CCCCC1	–	inactive	inactive	inactive	–	inactive	inactive	inactive	inactive	–
CN(C)CCCN1c2ccccc2CCc2ccc(Cl)cc21	–	–	inactive	inactive	–	inactive	inactive	inactive	inactive	inactive
CO/N=C(/C(=O)N[C@@H]1C(=O)N2C(C(=O)OCOC(=O)C(C)(C)C)=C(C)CS[C@H]12)c1csc(N)n1	–	inactive	inactive	inactive	–	inactive	inactive	inactive	inactive	–
Cc1c(O)cccc1O	–	inactive	inactive	inactive	inactive	inactive	inactive	inactive	inactive	–
O=C(O)CN(CCOCCOCCN(CC(=O)O)CC(=O)O)CC(=O)O	–	inactive	inactive	inactive	–	inactive	inactive	inactive	inactive	inactive
CCCCNC(=O)NCCCC	–	inactive	inactive	inactive	–	inactive	inactive	inactive	inactive	inactive
Nc1c[n+](N2CCOCC2)no1	–	inactive	inactive	inactive	inactive	inactive	inactive	inactive	inactive	–
Cc1[nH]c(=O)c(C#N)cc1-c1ccc2nccn2c1	–	inactive	inactive	inactive	–	inactive	inactive	inactive	inactive	inactive
OC1CCCCC1c1ccccc1 (stereo unspecified)	–	inactive	inactive	inactive	–	inactive	inactive	inactive	inactive	inactive
C=C1CC[C@H]2C[C@@H]1C2(C)C	–	inactive	inactive	–	–	inactive	inactive	inactive	inactive	inactive
NCCc1cnc[nH]1	–	–	inactive	inactive	–	inactive	inactive	inactive	inactive	–
CCO/C([O-])=N/c1c[n+](N2CCOCC2)no1	–	inactive	inactive	inactive	–	inactive	inactive	inactive	inactive	inactive
CC(C)(C)c1nnc(NS(=O)(=O)c2ccccc2)s1	–	inactive	inactive	inactive	–	inactive	inactive	inactive	inactive	–
CCc1ccc(O)c(OC)c1	–	inactive	inactive	inactive	–	inactive	inactive	inactive	inactive	inactive
CCCCOCCOCCOCc1cc2c(cc1CCC)OCO2	–	–	inactive	inactive and 17.4 µM (active)	55.1 µM (active)	inactive	inactive	inactive	inactive	–
C=C(C)CS(=O)(=O)O	–	inactive	inactive	inactive	–	inactive	inactive	inactive	inactive	inactive

SMILES	outcome [1]	Potency [2]	Potency [3]	Potency [4]	Potency [5]	outcome [6]	outcome [7]	outcome [8]	outcome [9]	outcome [10]
CCOC(=O)CC(C)=O	–	–	inactive	inactive	–	inactive	inactive	inactive	inactive	–
CC(C)(C)c1ccc(O)c(O)c1	–	–	inactive	inactive	15.9 µM (active) and 13.7 µM (active)	inactive	inactive	inactive	inactive	–
CCOc1ccc(C(=O)OCCN(CC)CC)cc1	–	inactive	inactive	inactive	–	inactive	inactive	inactive	inactive	inactive
CC(=O)OC/C=C(\C)CC/C=C(\C)CCC=C(C)C	–	inactive	inactive	inactive	inactive	inactive	inactive	inactive	inactive	–
CC(=O)OCC(=O)[C@@]1(O)CC[C@H]2[C@@H]3CCC4=CC(=O)CC[C@]4(C)[C@H]3C(=O)C[C@@]21C	–	inactive	inactive	inactive	–	inactive	inactive	inactive	inactive	inactive
COC(=O)C1=C(C)NC(C)=C(C(=O)OC)C1c1ccccc1[N+](=O)[O-]	–	inactive	–	inactive	inactive and 61.2 µM (active)	inactive	inactive	inactive	inactive	inactive
CCO[Si](CCC1CCC2OC2C1)(OCC)OCC (stereo unspecified)	–	inactive	inactive	inactive	inactive	inactive	inactive	inactive	inactive	–
CC/C=C\CC/C=C/CO	–	inactive	inactive	inactive	–	inactive	inactive	inactive	inactive	–
CC(C)OC(=O)c1ccccc1	–	inactive	inactive	inactive	–	inactive	inactive	inactive	inactive	inactive
Cc1ccc(C#N)cc1	–	inactive	inactive	inactive	–	inactive	inactive	inactive	inactive	inactive
CN1C(=O)N(C)C(O)C1O (stereo unspecified)	–	inactive	inactive	inactive	–	inactive	inactive	inactive	inactive	inactive
C[C@H](NC(CCc1ccccc1)C(=O)O)C(=O)N1CCC[C@H]1C(=O)O (stereo partly specified)	–	inactive	inactive	inactive	inactive	inactive	inactive	inactive	inactive	–
CC(=O)N(CC(O)CO)c1c(I)c(C(=O)NCCO)c(I)c(C(=O)NCC(O)CO)c1I (stereo unspecified)	–	inactive	inactive	inactive	inactive	inactive	inactive	inactive	inactive	–
CO[C@]12C[C@@H](COC(=O)c3cncc(Br)c3)CN(C)[C@@H]1Cc1cn(C)c3cccc2c13	–	inactive	–	inactive	inactive	inactive	inactive	inactive	inactive	–
CCOC(=O)Nc1ccc(NCc2ccc(F)cc2)nc1N	–	inactive	inactive	inactive	inactive	inactive	inactive	–	inactive	–
CC(C)NC(=O)NC(C)C	–	inactive	inactive	inactive	–	inactive	inactive	inactive	inactive	–
NC(CSCC(=O)O)C(=O)O (stereo unspecified)	–	inactive	inactive	inactive	–	inactive	inactive	inactive	inactive	inactive
Cc1nc2c([nH]1)c(=O)n(C)c(=O)n2Cc1ccco1	–	inactive	inactive	inactive	inactive	inactive	inactive	inactive	inactive	–
CCCC(=O)O[C@]1(C(=O)CO)CC[C@H]2[C@@H]3CCC4=CC(=O)CC[C@]4(C)[C@H]3[C@@H](O)C[C@@]21C	–	–	inactive	inactive	–	inactive	inactive	inactive	inactive	–
O=c1cc(-c2ccccc2)oc2ccccc12	–	17.2 µM (active) and 19.3 µM (active)	inactive	–	48.6 µM (active) and 15.4 µM (active)	inactive	inactive	inactive	inactive	–
